Outcome and AC50 data for 40 molecules are collected here from PubChem BioAssay (EPA / NIEHS).

Calls of active or inactive are those of the source. The calls were made as follows: active = hit-call score of the fitted dose curve at least 0.9, where 1 is the maximum; inactive = score below 0.9.

Nuclear factor NF-kappa-B p105 subunit (Homo sapiens), sequence (P19838 whole entry, looked up): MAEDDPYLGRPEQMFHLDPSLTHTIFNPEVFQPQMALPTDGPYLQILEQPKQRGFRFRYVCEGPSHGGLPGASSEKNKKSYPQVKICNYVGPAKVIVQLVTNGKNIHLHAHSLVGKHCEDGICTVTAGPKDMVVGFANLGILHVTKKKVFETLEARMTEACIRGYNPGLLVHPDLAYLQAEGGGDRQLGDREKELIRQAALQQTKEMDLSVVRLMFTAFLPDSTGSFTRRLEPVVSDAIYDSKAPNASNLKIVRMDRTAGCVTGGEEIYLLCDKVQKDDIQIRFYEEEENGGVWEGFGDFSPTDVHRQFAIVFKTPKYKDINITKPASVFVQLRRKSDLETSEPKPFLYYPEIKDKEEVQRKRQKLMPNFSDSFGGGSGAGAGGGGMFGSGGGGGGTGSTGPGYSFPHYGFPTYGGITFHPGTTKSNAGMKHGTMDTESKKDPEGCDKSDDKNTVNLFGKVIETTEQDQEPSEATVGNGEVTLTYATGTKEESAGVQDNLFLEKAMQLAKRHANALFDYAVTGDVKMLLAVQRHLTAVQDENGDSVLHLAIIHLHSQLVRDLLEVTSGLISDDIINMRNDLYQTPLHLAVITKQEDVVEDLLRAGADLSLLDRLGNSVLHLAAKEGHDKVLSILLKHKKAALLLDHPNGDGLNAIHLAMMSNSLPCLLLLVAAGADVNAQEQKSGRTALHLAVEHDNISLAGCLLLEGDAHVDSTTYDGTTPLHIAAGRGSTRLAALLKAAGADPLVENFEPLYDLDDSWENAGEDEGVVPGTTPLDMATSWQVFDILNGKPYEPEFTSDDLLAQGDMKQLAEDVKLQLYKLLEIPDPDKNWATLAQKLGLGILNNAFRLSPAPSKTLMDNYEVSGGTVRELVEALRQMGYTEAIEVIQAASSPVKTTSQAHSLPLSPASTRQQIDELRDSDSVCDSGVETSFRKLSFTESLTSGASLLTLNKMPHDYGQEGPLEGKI

Read-out in the assay: Nuclear factor NF-kappa-B p105 subunit (Homo sapiens) (UniProt P19838)
Kind of assay: LTEA_HepaRG_NFKB1: Life Technologies and Expression Analysis (LTEA) Assay for Nuclear Factor Kappa B Subunit 1 (NFKB1) using HepaRG (AID 2283521).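 As to Outcome: TaqMan qRT-PCR transcript normalised to ACTB GAPDH and POLR2A housekeeping genes.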 To be noted: mRNA level, 48 h; actives raise or lower the signal. The protocol:
LTEA_HepaRG is a cell based, multiplexed-readout assay that uses HepaRG, a human liver cell line, with measurements taken at 48 hours after chemical dosing on a 96-well plate.LTEA_HepaRG_NFKB1 is one of 102 assay component(s) measured in the LTEA HepaRG cell culture assay. It is a marker of Cell proliferation, survival, death.Data from the assay component LTEA_HepaRG_NFKB1 was analyzed into 1 endpoint. This assay endpoint, LTEA_HepaRG_NFKB1, was analyzed with bidirectional fitting relative to DMSO as the negative control and baseline of activity. Using a type of inducible reporter, measures of mRNA induction for gain or loss-of-signal activity can be used to understand regulation of transcription factor activity. To generalize the intended target to other relatable targets, this assay endpoint is annotated to the dna binding intended target family, where the subfamily is NF-kappa B.
A total of 1060 chemcials from the ToxCast library were tested in eight-point concentration-response experiments. Cell culture and cytotoxicity assays were conducted at Thermo Fisher Scientific's Custom Services facility (Madison, WI). A single lot of human HepaRG cells (Thermo Fisher Scientific, Frederick, MD) was used for the cell culture experiments. 96-well format collagen type I coated plates of human HepaRG cells were prepared using established methods. Briefly, cryopreserved HepaRG cells were thawed, plated at a density of approximately 100,000 cells/well in HepaRG Thaw, Plate, and General Purpose media (HPRG770, Thermo Fisher Scientific), and incubated for 48 hours. 0.5% DMSO was selected as vehicle control to balance the requisite need of DMSO in HepaRG cultures to maintain differentiation (for example, baseline metabolism, proportions of hepatocytes vs. cholangiocytes), while enabling further hepatic receptor pathway activation (for example, PXR and CAR) in response to chemical exposure. 48 hours after plating, the culture medium was replaced with HepaRG Serum-Free Incudtion Media. Cells were exposed to each test chemical in duplicate and maintained in CO2 incubators for another 48 hours. Chemical plates were thawed to room temperature and 200x concentrations of treatment groups were prepared. 8-point conentration-reponse curves were made with the highest exposure at 100 uM, followed by half-log dilutions, all in 0.5% DMSO. Each test plate contained variouse controls, induction positive controls (1mM phenobarbital), cytotoxicity positive controls ([…] aflatoxin B1), vehicle controls (0.5% DMSO), and total lysis controls (0.5% DMSO). Cell morphology images were taken using an Essen IncuCyte FLR automated microscope, with six 96-well plates imaged in about 24 minutes. Images were captured and exported and JPEG files. Spent culture media was transfered to black-well plates for the LDH assay, and remaining media was sorted at -80 C for later use. Cells were treated with RLT buffer and frozen until shipped for gene expression analysis. Total RNA was isolated from the cell suspension in 75 uL of Buffer RLT (Qiagen, Germantown, MD 20874) by Quintiles/Expression Analysis (Durham, NC) using a custom isolation procedure. Total RNA from each plate well was transferred to a preamplification plate. Fluidigm's 96.96 Dynamic ArrayTM (Fluidigm, Amsterdam, the Netherlands) technology was used for gene expression analyses by quantitative reverse transcription polymerase chain reaction (qRT-PCR, performed by Quintiles/Expression Analysis, Durham, NC)89. Standard TaqManTM Assays (Applied Biosystems/ThermoFisher Scientific, Foster City, CA) were used to assess the expression of 93 genes selected based on their selectivity and sensitivity to important hepatic receptors known to be modulated by environmental chemicals; importance in human hepatocyte functionality; and hepatotoxicity. […]
As to `CCCSP(=O)(OCC)Oc1ccc(Br)cc1Cl` (stereo not given), the molecule was called inactive.

Turning to `CNC(=O)ON=C(C)SC`, the molecule was classed as inactive.

On to `CCOP(=S)(OCC)OC(Cl)C(Cl)(Cl)Cl` (stereo not given), for which the result was inactive.

With `CCOP(=S)(OCC)Oc1ccc([N+](=O)[O-])cc1`, the call was inactive.

Regarding `C[N+]1(C)CCCCC1`, the molecule was called inactive.

Consider `CCCCOC(=O)[C@@H](C)Oc1ccc(Oc2ccc(C#N)cc2F)cc1`, for which the result was inactive.

Take `COP(=O)(OC)SCn1c(=O)oc2cc(Cl)cnc21`: the molecule was called inactive.

Take `Nc1c(Cl)cc([N+](=O)[O-])cc1Cl`: the AC50 was 12.2 µM (active).

Regarding `COP(=O)(OC)C(O)C(Cl)(Cl)Cl` (stereo not given), the molecule was called inactive.

As for `CC1=NNC(=O)N(/N=C/c2cccnc2)C1`, the molecule was classed as inactive.

In the case of `CCOP(=O)(NC(C)C)Oc1ccc(SC)c(C)c1` (stereo not given), the molecule was classed as inactive.

`S=C1NCCN1`: the molecule was classed as inactive.

As for `Nc1nc(N)nc(NC2CC2)n1`, the outcome was inactive.

For `CCOC(=O)COc1cc(-c2nn(C)c(OC(F)F)c2Cl)c(F)cc1Cl`, the molecule was classed as inactive.

Consider `O=[N+]([O-])c1cc(C(F)(F)F)c(Cl)c([N+](=O)[O-])c1Nc1ncc(C(F)(F)F)cc1Cl`, for which the outcome was inactive.

On to `CCc1cccc(C)c1N(C(=O)CCl)C(C)COC` (stereo not given), for which the outcome was inactive.

As to `CCOC(=O)CC(SP(=O)(OC)OC)C(=O)OCC` (stereo not given), the molecule was called inactive.

Consider `N#CSCSC#N`, for which the result was inactive.

With `CNc1cnn(-c2cccc(C(F)(F)F)c2)c(=O)c1Cl`, the molecule was called inactive.

Turning to `CCCCN(CC)c1c([N+](=O)[O-])cc(C(F)(F)F)cc1[N+](=O)[O-]`, the call was inactive.

As to `CC(=NC#N)N(C)Cc1ccc(Cl)nc1`, the molecule was called inactive.

Turning to `C#CC(C)(C)NC(=O)c1cc(Cl)cc(Cl)c1`, the molecule was classed as inactive.

On to `CCOP(=S)(OCC)SCCSCC`, for which the molecule was called inactive.

For the molecule `CCCOCC(=Nc1ccc(Cl)cc1C(F)(F)F)n1ccnc1`, the call was inactive.

Regarding `CN(C)C(=O)Nc1cccc(C(F)(F)F)c1`, the call was inactive.

For `CC(COc1ccc(Oc2ccccc2)cc1)Oc1ccccn1` (stereo not given), the outcome was inactive.

As to `CSc1nnc(C(C)(C)C)c(=O)n1N`, the call was inactive.

For `CCC(CC)Nc1c([N+](=O)[O-])cc(C)c(C)c1[N+](=O)[O-]`, the call was inactive.

As to `CCCCOC(=O)c1ccccc1C(=O)O`, the call was inactive.

Consider `COc1cc(OC)nc(Sc2cccc(Cl)c2C(=O)O)n1`, for which the call was inactive.

As for `CC(C)[C@H](C(=O)O[C@H](C#N)c1cccc(Oc2ccccc2)c1)c1ccc(Cl)cc1`, the molecule was classed as inactive.

Take `CNC(=O)ON=C(SC)C(=O)N(C)C`: the outcome was inactive.

As to `CCOP(=S)(Oc1cnc(C(C)(C)C)nc1)OC(C)C` (stereo not given), the molecule was classed as inactive.

Regarding `CN1COCN(Cc2cnc(Cl)s2)C1=N[N+](=O)[O-]`, the molecule was classed as inactive.

Turning to `C=C(C)[C@H]1Cc2c(ccc3c2O[C@@H]2COc4cc(OC)c(OC)cc4[C@@H]2C3=O)O1`, the result was inactive.

Consider `CCC(=NOC/C=C/Cl)C1=C(O)CC(C2CCOCC2)CC1=O` (stereo not given), for which the result was inactive.

For `FC(F)C(F)(F)OCC(Cn1cncn1)c1ccc(Cl)cc1Cl` (stereo not given), the result was inactive.

As for `O=c1ccc(=O)[nH][nH]1`, the outcome was inactive.

As for `COc1ccc(C(=CC(=O)N2CCOCC2)c2ccc(Cl)cc2)cc1OC`, the molecule was called inactive.

On to `COc1cccc(C(=O)NN(C(=O)c2cc(C)cc(C)c2)C(C)(C)C)c1C`, for which the result was inactive.
